# A number with no mark means an inactive call. For some assays here: Entries with a potency or affinity are not part of this list. Calls of active or inactive are those of the source. Unless noted, how the calls were made is not given here.
# Key:
# [1] = antimalarial activity against Dd2 strain (AID 2302;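 active means growth inhibition above 50% at the single 2 µM test dose, taken to imply half-maximal potency below 2 µM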;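 further: 0% = DMSO untreated growth and 100% = chloroquine plus artemisinin killed control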); details: P. falciparum Dd2 in RBCs, LDH growth readout, 72 h; at 2 µM; stronger effect = higher value
# [2] = HepG2 cytotoxicity, primary screen, cytotoxicity control for P. falciparum antimalarial project, cell-based, ATP luminescence (AID 2303;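 active means inhibition above 50%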;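 further: 0% = DMSO wells and 100% = digitonin-killed cells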); details: HepG2 viability, 24-48 h, at 10 µM, stronger effect = higher value
# [3] = molecular target: L-lactate dehydrogenase (Plasmodium falciparum (isolate CDC / Honduras)) (UniProt Q27743); assay: PfLDH activity inhibition – cell lysate, 3D7 strain, counter-screen for P. falciparum growth inhibition project (AID 2304);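 further: 0% = vehicle and 100% = reference inhibitor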; details: P. falciparum 3D7 crude extract, LDH APAD/NBT absorbance; at 2 µM; stronger effect = higher value
# Sequence of L-lactate dehydrogenase (Plasmodium falciparum (isolate CDC / Honduras)) (Q27743 whole entry, looked up): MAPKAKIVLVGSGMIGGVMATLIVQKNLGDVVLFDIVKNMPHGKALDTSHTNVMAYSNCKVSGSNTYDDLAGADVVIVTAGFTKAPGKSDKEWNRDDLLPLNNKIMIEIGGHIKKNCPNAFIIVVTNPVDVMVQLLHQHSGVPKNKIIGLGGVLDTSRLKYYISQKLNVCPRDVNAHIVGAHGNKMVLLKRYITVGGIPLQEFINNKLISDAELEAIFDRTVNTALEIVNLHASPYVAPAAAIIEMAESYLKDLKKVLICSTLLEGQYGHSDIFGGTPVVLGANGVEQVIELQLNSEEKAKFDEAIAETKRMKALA
# [4] = inhibition of 3D7 malaria parasite growth – strain 3D7 (AID 2306);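 further: 0% = DMSO wells and 100% = chloroquine plus artemisinin control wells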; details: P. falciparum 3D7 erythrocytic growth, LDH absorbance, 72 h; at 2 µM; stronger effect = higher value
# [5] = molecular target: Calcium-dependent protein kinase 1 (Plasmodium falciparum (isolate 3D7)) (UniProt P62344); assay: PfCDPK1 kinase inhibitors, biochemical, TCAMS library (AID 1159585; cut-off not given, nearly all actives have IC50 up to about 0.98 µM;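 further: inhibitors leave more ATP so luminescence rises with inhibition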); details: recombinant PfCDPK1, Kinase-Glo ATP depletion luminescence
# Sequence of Calcium-dependent protein kinase 1 (Plasmodium falciparum (isolate 3D7)) (P62344 whole entry, looked up): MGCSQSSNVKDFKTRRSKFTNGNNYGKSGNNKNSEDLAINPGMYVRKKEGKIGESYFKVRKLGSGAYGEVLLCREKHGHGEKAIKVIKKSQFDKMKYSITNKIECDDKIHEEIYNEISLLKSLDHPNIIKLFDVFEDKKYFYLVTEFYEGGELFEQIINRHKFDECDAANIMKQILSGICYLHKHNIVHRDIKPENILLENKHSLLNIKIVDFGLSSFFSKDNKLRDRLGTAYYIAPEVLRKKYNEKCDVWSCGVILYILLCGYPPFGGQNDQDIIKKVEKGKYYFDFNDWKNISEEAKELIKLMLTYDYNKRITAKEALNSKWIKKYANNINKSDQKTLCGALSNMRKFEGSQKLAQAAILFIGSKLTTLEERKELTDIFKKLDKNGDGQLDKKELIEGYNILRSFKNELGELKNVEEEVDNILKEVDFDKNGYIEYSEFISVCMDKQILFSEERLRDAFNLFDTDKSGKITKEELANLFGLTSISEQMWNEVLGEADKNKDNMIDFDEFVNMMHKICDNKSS
# [6] = molecular target: Plasmodium falciparum protein kinase 6 (PK6, PF3D7_1337100) (UniProt Q8IDW1); assay: PfPK6 kinase inhibitors, biochemical, TCAMS library (AID 1159586); details: recombinant PfPK6, Kinase-Glo ATP depletion luminescence
# Sequence of Plasmodium falciparum protein kinase 6 (PK6, PF3D7_1337100) (Q8IDW1 1-305): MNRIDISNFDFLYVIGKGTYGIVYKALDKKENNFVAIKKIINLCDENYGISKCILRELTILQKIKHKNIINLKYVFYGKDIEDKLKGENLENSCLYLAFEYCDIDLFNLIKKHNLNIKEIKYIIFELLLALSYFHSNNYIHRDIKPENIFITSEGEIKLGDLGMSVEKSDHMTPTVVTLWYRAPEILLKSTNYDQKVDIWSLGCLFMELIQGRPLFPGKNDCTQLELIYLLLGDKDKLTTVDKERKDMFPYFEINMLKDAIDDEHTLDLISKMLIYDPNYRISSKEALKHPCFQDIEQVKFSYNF
# [7] = molecular target: Protein kinase 7 (PK7), Plasmodium falciparum 3D7 (PF3D7_0213400) (UniProt Q7YTF7); assay: inhibition of Plasmodium PK7 catalytic activity – biochemical, TCAMS antimalarial set, Kinase-Glo luminescence (AID 1159587); details: recombinant PfPK7, Kinase-Glo ATP depletion luminescence
# Sequence of Protein kinase 7 (PK7), Plasmodium falciparum 3D7 (PF3D7_0213400) (Q7YTF7 1-343): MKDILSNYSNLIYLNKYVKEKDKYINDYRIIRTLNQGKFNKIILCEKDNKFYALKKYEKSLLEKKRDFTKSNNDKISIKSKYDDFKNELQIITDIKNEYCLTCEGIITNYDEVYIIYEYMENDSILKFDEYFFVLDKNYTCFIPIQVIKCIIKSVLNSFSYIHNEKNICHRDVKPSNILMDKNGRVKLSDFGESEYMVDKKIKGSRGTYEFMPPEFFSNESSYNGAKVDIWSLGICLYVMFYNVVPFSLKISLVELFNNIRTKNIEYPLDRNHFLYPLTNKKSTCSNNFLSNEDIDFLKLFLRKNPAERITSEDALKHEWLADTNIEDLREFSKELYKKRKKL
# [8] = molecular target: Calcium-dependent protein kinase 4 (Plasmodium falciparum (isolate 3D7)) (UniProt Q8IBS5); assay: PfCDPK4 kinase inhibitors, biochemical, TCAMS library (AID 1159588; cut-off not given, nearly all actives have IC50 up to about 0.91 µM); details: recombinant PfCDPK4, Kinase-Glo ATP depletion luminescence
# Sequence of Calcium-dependent protein kinase 4 (Plasmodium falciparum (isolate 3D7)) (Q8IBS5 whole entry, looked up): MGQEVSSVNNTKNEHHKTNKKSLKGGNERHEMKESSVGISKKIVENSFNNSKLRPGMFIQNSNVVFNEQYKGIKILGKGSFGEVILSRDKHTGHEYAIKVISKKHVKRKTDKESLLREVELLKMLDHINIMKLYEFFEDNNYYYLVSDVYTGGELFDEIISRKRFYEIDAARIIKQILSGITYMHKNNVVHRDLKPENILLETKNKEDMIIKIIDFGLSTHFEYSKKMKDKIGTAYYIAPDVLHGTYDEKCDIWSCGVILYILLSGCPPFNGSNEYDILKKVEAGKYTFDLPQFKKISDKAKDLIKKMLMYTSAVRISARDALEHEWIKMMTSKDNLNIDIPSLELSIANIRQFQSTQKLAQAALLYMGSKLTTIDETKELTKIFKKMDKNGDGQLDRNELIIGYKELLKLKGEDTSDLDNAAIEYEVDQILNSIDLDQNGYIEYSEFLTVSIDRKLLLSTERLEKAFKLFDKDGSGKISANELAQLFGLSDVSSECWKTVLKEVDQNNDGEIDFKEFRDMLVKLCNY
SMILES,growth inhibition [1],inhibition [2],inhibition [3] [%],growth inhibition [4],outcome [5],outcome [6],outcome [7],outcome [8]
Cc1[nH]c(C)c(-c2ccc(Oc3ccc(O)cc3)cc2)c(=O)c1Cl,87% (active),-2%,-3,91% (active),inactive,inactive,inactive,inactive
COc1ccc2c(NN=C(C)c3ccccn3)cc(C)nc2c1,51% (active),33%,-5,102% (active),inactive,inactive,inactive,inactive
CCCCCCCNCCNc1cc(C)nc2ccccc12,99% (active),58% (active),-4,100% (active),inactive,inactive,inactive,inactive
Cc1ccc(NC(=O)c2ccc(CN3CCCN(CCC(C)C)CC3)cc2)cc1C,17%,25%,3,92% (active),inactive,inactive,inactive,inactive
CC(C)NCc1ccc(-c2cccc(NC(=O)c3ccc(Cl)cc3)c2)cc1,82% (active),20%,-7,100% (active),inactive,inactive,inactive,inactive
CNc1ccc(CNCc2ccc(-c3ccc(-c4nc5c(C)cccc5[nH]4)cc3)cc2)cc1,92% (active),35%,-8,100% (active),inactive,inactive,inactive,inactive
CCCCN(CCCC)C(=O)CC(O)c1cc2c(Cl)cc(Cl)cc2c2cc(C(F)(F)F)ccc12 (stereo not given),68% (active),-12%,-2,92% (active),inactive,inactive,inactive,inactive
CN1CCN(CC(=O)Nc2cccc(-c3ccc(-c4nc5ccc(C(F)(F)F)cc5[nH]4)s3)c2)CC1,95% (active),36%,1,102% (active),inactive,inactive,inactive,inactive
CCN(CCCN1CCCCC1)c1cc(C)nc(Nc2ccc(Cl)c(C(F)(F)F)c2)n1,55% (active),43%,2,96% (active),inactive,inactive,inactive,inactive
Cc1ccc(Nc2nc(C)cc(NC3CCN(C)CC3)n2)cc1,21%,14%,2,100% (active),inactive,inactive,inactive,inactive
COc1ccc(-c2cccc(NC(=O)c3ccc(C#N)cc3)c2)cc1CN1CCN(C)CC1,2%,24%,-3,93% (active),inactive,inactive,inactive,inactive
COCCCNC(=O)c1ccc(O)c(-c2cc(Cl)cc(Cl)c2)c1,34%,22%,-7,94% (active),inactive,inactive,inactive,inactive
COc1ccc(CCN(Cc2cccs2)C(=O)c2cc3sccc3n2C)cc1OC,97% (active),0%,1,94% (active),inactive,inactive,inactive,inactive
CS(=O)(=O)c1ccc(CCNCc2ccc(-c3ccc(CN(C(=O)c4ccc(Cl)nc4)C4CCN(Cc5ccccc5)CC4)cc3)nc2)cc1,70% (active),24%,-2,93% (active),inactive,inactive,inactive,inactive
CCCCN1C(=O)C(c2ccccc2)(c2ccccc2)N=C1N,34%,19%,7,87% (active),inactive,inactive,inactive,inactive
COCCNc1nc(N2CCC(CNC(=O)c3ccc(-c4ccc(C(=O)N(C)C)cc4C)cc3)CC2)nc2cc(OC)c(OC)cc12,97% (active),12%,3,98% (active),inactive,inactive,inactive,inactive
O=C(NC1CCN(Cc2ccccc2O)C1)c1cccc(C(F)(F)F)c1 (stereo not given),62% (active),-4%,4,98% (active),inactive,inactive,inactive,inactive
Cc1cc(N2CC=CCC2)nc(/N=C(\N)Nc2ccc(Br)cc2)n1,41%,10%,-3,98% (active),inactive,inactive,inactive,inactive
CC(=O)N[C@H](C(=O)Nc1ccc(-c2ccc(-c3nc4ccc(C(F)(F)F)cc4[nH]3)cc2)cc1)C(C)C,76% (active),24%,7,88% (active),inactive,inactive,inactive,inactive
CCCCC(=O)Nc1cc(=O)[nH]c2nc(-c3ccc(Cl)cc3)nn12,77% (active),1%,0,89% (active),inactive,inactive,inactive,inactive

SMILES,growth inhibition [1],inhibition [2],inhibition [3] [%],growth inhibition [4],outcome [5],outcome [6],outcome [7],outcome [8]
CC1(C)N=C(N)N=C(N)N1c1cc(Cl)c(Cl)c(Cl)c1,31%,68% (active),-7,93% (active),inactive,inactive,inactive,inactive
Cc1cccc2[nH]c(-c3ccc(-c4ccc(NC(=O)NCc5cccc(F)c5)cc4)s3)nc12,43%,70% (active),-6,101% (active),inactive,inactive,inactive,inactive
COc1c(CNCCCCCCNCc2c(OC)c(OC)c3ccccc3c2OC)c(OC)c2ccccc2c1OC,98% (active),100% (active),-2,96% (active),inactive,inactive,inactive,inactive
c1ccc2cc3c(Nc4ccc(N5CCCCCC5)cc4)ccnc3cc2c1,76% (active),10%,1,94% (active),inactive,inactive,inactive,inactive
CCCCCn1c(Sc2ccc(C#N)c([N+](=O)[O-])c2)nnc1-c1ccc(OC)cc1,44%,8%,4,88% (active),inactive,inactive,inactive,inactive
CCCCOC(=O)c1ccc(Nc2cc(C)nc3ccc(OC)cc23)cc1,96% (active),4%,-5,100% (active),inactive,inactive,inactive,inactive
NC(=O)c1cccc(C(=O)Nc2cccc(-c3csc(-c4nc5ccccc5[nH]4)c3)c2)c1,92% (active),16%,0,101% (active),inactive,inactive,inactive,inactive
Cc1cc2ncn(-c3nccc(NCc4ccc(F)c(C)c4)n3)c2cc1C,82% (active),10%,-3,90% (active),inactive,inactive,inactive,inactive
COc1ccc(-c2cncc(-c3ccc(OC)c(OC)c3)n2)cc1OC,90% (active),6%,6,95% (active),inactive,inactive,inactive,inactive
Cc1ccc2c(NN=Cc3ccc(N(C)C)cc3)cc(C)nc2c1,46%,-9%,8,99% (active),inactive,inactive,inactive,inactive
O=S(=O)(NCCN1CCCC1)c1ccc(-c2ccccc2CNC2Cc3ccccc3C2)cc1,67% (active),19%,-9,95% (active),inactive,inactive,inactive,inactive
Cc1ccc(C(C)C)c(Oc2cnc(NC(CO)c3ccccc3)nc2N)c1 (stereo not given),0%,27%,4,95% (active),inactive,inactive,inactive,inactive
O=C(CSc1nccn1C1CCCCC1)Nc1cc(C(F)(F)F)ccc1Cl,95% (active),2%,-1,96% (active),inactive,inactive,inactive,inactive
CC(=O)c1ccc(-n2ccnc2)cc1,-1%,-4%,-3,92% (active),inactive,inactive,inactive,inactive
CN(CC(=O)Nc1ccc(F)cc1)C(=O)c1ccc(-c2ccc(F)cc2)o1,84% (active),3%,-2,89% (active),inactive,inactive,inactive,inactive
Nc1nc(N)c2c(ccn2Cc2cc3c(cc2Cl)OCO3)n1,11%,67% (active),-3,98% (active),inactive,inactive,inactive,inactive
CCCC1N=C(N)N=C(N)N1c1ccc(Cl)cc1 (stereo not given),-2%,14%,5,96% (active),inactive,inactive,inactive,inactive
N#Cc1cccc(C(=O)Nc2cccc(-c3ccc(C(=O)Nc4cccnc4)cc3)c2)c1,10%,39%,-1,89% (active),inactive,inactive,inactive,inactive
Cc1cc(NC(=O)[C@H](CC2CCCCC2)Nc2ccc(C#N)c3ccccc23)ccc1F,99% (active),21%,-6,102% (active),inactive,inactive,inactive,inactive
COC1CCC(C(=O)Nc2ccc(-c3cccc(-c4nc5c(C)cccc5[nH]4)c3)cc2)CC1 (stereo not given),60% (active),89% (active),1,97% (active),inactive,inactive,inactive,inactive

# — PubChem BioAssay
